High-throughput results from PubChem BioAssay.
RORgamma inh: ROR gamma (mouse) transcription inhibition. AID 2551. Drosophila S2 Gal4-RORgamma UAS-luciferase reporter, 20 h. Potency, µM (titrated, usually from 53.6 µM), for inactives: at the highest dose activity change, negative = inhibition, usual class: inhibitors. P51450. hit rate 5.4% among 310,000; further: nearly all actives have a fitted effect of over 60% in size
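Drosophila S2 cells stably expressing Gal4-DBD/mouse RORγ fusion under metallothionein promoter plus UAS-luciferase; compound 1 h, then 700 uM CuSO4 induction for 20 h at ambient temperature; inhibition read as reduced luminescence.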
DT40 TDP1 CPT: growth inhibition of DT40 Tdp1-/-;hTDP1 cells with camptothecin (screen for TDP1 inhibitors); hit rate 12% among 420,000; chicken DT40 Tdp1-/-;hTDP1 cells + 20 nM CPT, ATP luminescence, 48 h; Potency, µM (top dose mostly 46.2 µM), inactives show top-dose activity change, negative = growth inhibition, most hits filed as inhibitors; further: nearly all actives have a fitted effect of over 55% in size
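Cell growth measured by CellTiter-Glo luminescence after a minimum 48 h, 37 C compound exposure with 20 nM CPT in Tdp1-knockout DT40 cells stably expressing hTDP1, seeded 400/well; qHTS titration format.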
ELG1 DNA repair: ELG1-dependent DNA repair inhibition; HEK293T ELG1-luciferase reporter, luminescence, 16 h; DNA damage induced by 5-fluorouridine; Potency, µM (doses to about 46.1 µM), for the others: at the top dose activity change, negative = inhibition, actives largely listed as inhibitors; hit rate 2.3% among 330,000; further: nearly all actives have a fitted effect of over 55% in size
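Reporter activity after DNA damage by 5-fluorouridine is monitored. Compound-treated cells incubate 16 hr at 37 °C, then ONE-Glo is added for 30 min before luminescence reading.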
12-LOX inh: inhibitors of human 12S-lipoxygenase ALOX12; Potency, µM (top dose mostly 108 µM), inactives show at the top dose activity change, negative = inhibition, most hits filed as inhibitors; P18054; hit rate 1.1% among 580,000; purified 12hLO, xylenol orange hydroperoxide absorbance
Target sequence (P18054 whole entry, looked up): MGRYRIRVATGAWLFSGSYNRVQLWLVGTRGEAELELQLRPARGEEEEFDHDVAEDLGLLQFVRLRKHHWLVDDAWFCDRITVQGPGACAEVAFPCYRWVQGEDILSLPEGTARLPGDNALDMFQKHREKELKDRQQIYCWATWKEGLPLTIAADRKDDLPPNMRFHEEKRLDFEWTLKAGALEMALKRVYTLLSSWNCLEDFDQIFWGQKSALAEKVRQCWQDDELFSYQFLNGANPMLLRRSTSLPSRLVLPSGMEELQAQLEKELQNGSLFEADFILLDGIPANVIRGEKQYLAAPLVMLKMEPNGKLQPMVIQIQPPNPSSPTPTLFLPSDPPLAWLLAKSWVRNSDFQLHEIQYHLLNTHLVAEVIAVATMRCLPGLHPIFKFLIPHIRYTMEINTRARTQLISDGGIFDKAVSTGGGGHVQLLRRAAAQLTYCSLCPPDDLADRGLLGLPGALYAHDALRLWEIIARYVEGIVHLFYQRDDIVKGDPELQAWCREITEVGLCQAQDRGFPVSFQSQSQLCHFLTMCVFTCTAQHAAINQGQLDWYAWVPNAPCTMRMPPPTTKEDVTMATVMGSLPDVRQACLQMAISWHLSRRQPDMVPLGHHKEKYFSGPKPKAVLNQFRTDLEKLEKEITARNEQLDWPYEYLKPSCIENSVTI
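Purified human 12hLO (150 nM final) in 25 mM Hepes, 0.01% Triton X-100, pH 7.0 was preincubated 15 min at room temperature with compound. Then 40 uM arachidonic acid was added, 30 min. Hydroperoxide was read by Fe-XO absorbance ratio 573/405 nm.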
VP16 counter: inhibits Gal4-VP16 luciferase reporter, ROR gamma counter-screen; Drosophila S2 Gal4-VP16 UAS-luciferase, luminescence, 20 h; Potency, µM (doses to about 53.6 µM), without a hit: top-dose activity, negative = inhibition, hits mostly inhibitors; hit rate 3.5% among 310,000;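 further: Gal4-VP16 expression switched on by copper sulfate through the metallothionein promoter; nearly all actives have a fitted effect of over 50% in size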
TDP1 cell noCPT: qHTS for Inhibitors of human tyrosyl-DNA phosphodiesterase 1 (TDP1): qHTS in cells in absence of CPT; DT40 Tdp1-/- hTDP1 cells, no CPT, ATP luminescence, 48 h; hit rate 15% among 420,000; Potency, µM (top dose mostly 46.2 µM), for inactives: at the highest dose activity change, negative = growth inhibition, usual class: inhibitors; further: nearly all actives have a fitted effect of over 55% in size
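Growth of hTDP1-complemented DT40 Tdp1-knockout cells is measured by ATP luminescence after at least 48 hr compound exposure at 37 °C, with DMSO substituting for the 20 nM CPT used in the parallel screen.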
Numbers without * were called inactive; ? = inconclusive; / = no result given; [ ] = remark or other dose. This is a sample that favours compounds with a hit; in the whole collection about 15% have one here. The call rests on the fitted dose curve; in most records, active means well fitted curve in the direction sought with a large enough effect; inconclusive means small, poorly fitted or top-dose-only effect, or another doubt; inactive means no such curve, though single readings can be large; an effect the other way counts as inactive or inconclusive. On the % scale 0 is the no-effect control and ±100 the full control effect; potency means the concentration at half of the fitted maximal effect.

SMILES	RORgamma inh	DT40 TDP1 CPT	ELG1 DNA repair	12-LOX inh	VP16 counter	TDP1 cell noCPT
Cc1cc(Cl)c(S(=O)(=O)N2CCCCCC2)cc1OCC(N)=O	-8%	-21%	?	-7%[57.4 µM]	-1%	0%
CCCCCCN1C[C@H](O)[C@@H](n2cc(-c3ccc(F)cc3)nn2)C[C@@H]1c1ccc(Cl)cc1	/	?	/	-65%	/	18µM*
CC12CCC(c3n[nH]c(=S)nc31)C2(C)C (stereo not given)	13µM*	-6%	5%	?	?	-16%
N#Cc1cc(-n2ccnc2-c2cc3n(n2)CCCNC3)ccc1N1CCCC1	/	/	/	85%	/	/
Oc1[nH]c2ccc(Br)cc2c1N=NC(=S)N1CCOCC1	1.6µM*	0.73µM*	-2%	40µM*	1.6µM*	0.73µM*
CCOC(=O)c1nc2ccccc2c(=O)[nH]1	24%	-9%	?	23%	-16%	-2%
COc1ccc(C(=O)NCCn2cc(SCC(=O)Nc3ccc4c(c3)OCCO4)c3ccccc32)cc1OC	/	15µM*	/	-16%	/	21µM*
CCCc1noc(-c2cn(C3CCN(C(=O)c4ccc(F)c(F)c4)CC3)nn2)n1	/	/	/	-15%	/	/
O=c1cc(N2CCOCC2)oc2c(-c3cccc(F)c3)nccc12	/	/	/	1%[176 µM]	/	/
CS(=O)(=O)c1cccc(C(=O)Nc2nnc(C3=COCCO3)o2)c1	/	-18%	11%	3%	/	-2%
CCN(CC)S(=O)(=O)c1ccc2c(c1)CC(C(=O)NCCc1ccc(SC)cc1)N2C(C)=O (stereo not given)	/	/	/	18%	/	/
COc1cc(NC(=O)c2cccc(N3C(=O)C(C)(C)CS3(=O)=O)c2)cc(OC)c1OC	/	/	/	27%	/	/
COc1ccccc1N(/N=C1\Sc2ccccc2C1=O)C(C)=O	8.9µM*	-97%	?	-22%	?	-100%
COc1ccc(/C=C/C(=O)c2ccc(Cl)cc2)c(OC)c1	1%	-20%	?	-25%	-2%	18µM*
O=C(CSc1nnc(-c2cccc(S(=O)(=O)N3CCOCC3)c2)n1C1CCCCCC1)NCc1ccccc1	27%	22µM*	?	-16%	-2%	?
CCc1ccc(NC2CC(=O)N(CCc3ccc(OC)c(OC)c3)C2=O)cc1 (stereo not given)	?	?	?	7%	4%	23µM*
COCC(=O)N1CCn2c(nn(-c3ccc([N+](=O)[O-])cc3)c2=O)C1	/	/	/	9%[176 µM]	/	/
Cc1ccc(-n2c(SCC(=O)NC(=O)NCC(C)C)nnc2N2CCCCC2)cc1	/	/	/	23%	/	/
Clc1ncnc2scc(C3COc4ccccc4O3)c12 (stereo not given)	?	?	?	-6%	?	16µM*
CCCNC(=O)c1cc(C2CCCCN2C(=O)c2cc(C(C)(C)C)nn2C)on1 (stereo not given)	/	21µM*	/	5%	/	18µM*
Cn1c(=O)n(C)c2cc(NC(=O)CCl)ccc21	11µM*	10µM*	?	?	?	12µM*
COc1ccccc1C1CC(c2cccs2)=Nc2ccccc2S1 (stereo not given)	29%	?	?	8%[57.4 µM]	?	?
COc1ccc(-n2ccc3ccccc32)cc1	35%	-15%	17%	-13%	3%	-23%
CCOC(=O)c1[nH]c(C)c(C(=O)OC(C)C(=O)Nc2ncc(Cl)cc2Cl)c1C (stereo not given)	-4%	18µM*	-18%	-4%	-9%	?
N#Cc1ccc(/C=C/C(=O)c2cc3cc(Cl)ccc3o2)cc1	/	/	/	17%	/	/
SMILES	RORgamma inh	DT40 TDP1 CPT	ELG1 DNA repair	12-LOX inh	VP16 counter	TDP1 cell noCPT
C/C(=N\NC(=O)c1cc(C)[nH]n1)c1cccs1	13µM*	0%	?	1%	10µM*	-24%
COc1ccc2c(c1)CCc1c(C(=O)NCc3ccc(Cl)cc3)noc1-2	5%	0%	?	2%	9%	-12%
CN(C)CCNC(=O)c1cccc(-c2cnc3c(NC=O)cc(-c4cccs4)cn23)c1	/	?	/	-3%	/	?
Cc1ccc(-c2cc(-c3n[nH]c(=S)n3C)c3ccccc3n2)cc1	1.3µM*	?	?	?	-14%	?
CCOc1ccc(NC(=S)N(CCOC)C(C)c2cccnc2)cc1 (stereo not given)	11µM*	15%	-4%	13%	-1%	-22%
Oc1cccc(C2c3[nH]c4ccccc4c3CCN2Cc2ccc3c(c2)CCO3)c1 (stereo not given)	9%	?	?	37%	-8%	21µM*
C=CCOc1ccc(/C=C/C(=O)Nc2ccc(C(N)=O)cc2)cc1	/	/	/	1%	/	/
CCN(c1ccccc1)S(=O)(=O)c1ccc(OC)c(NC(=O)CCc2nc3ccccc3c(=O)[nH]2)c1	/	18µM*	?	-16%	/	15µM*
Cc1ccc(S(=O)(=O)N2CCOCC2)cc1C(=O)N1CC(C)CC(C)C1 (stereo not given)	/	-27%	14%	15%	/	?
Fc1cccc(/C=C2\CCCC3=C2NC(=S)NC3c2cccc(F)c2)c1 (stereo not given)	2.8µM*	?	?	?	3.5µM*	21µM*
COc1ccc(NC(=O)c2cccc(NC(=O)C(C)C)c2)c([N+](=O)[O-])c1	10%	?	1%	-5%	3%	16µM*
CCCCN(C)C(=O)C(=O)c1c(C)[nH]c2ccccc12	/	/	/	44%	/	/
OC[C@H]1O[C@@H](c2nc(-c3ccccc3Br)no2)[C@H](O)[C@@H]1O	/	0.52µM*	/	9%	/	6.5µM*
Nc1nnnn1Cc1nnc(SCc2ccccc2F)n1-c1ccccc1	/	/	/	54%	/	/
CCOc1cccc(CNC(=O)[C@H]2CCC[C@H]2NC(=O)c2ccc(OC)nc2)c1	/	/	/	9%	/	/
Nc1nc(COC(=O)c2ccccc2Cl)nc2ccccc12	/	/	/	-1%	/	/
CCOc1cc(C(=O)N/N=C/c2ccoc2)cc(OCC)c1OCC	0%	16%	6%	0%	11%	6%
COc1cc(OC)c(/C=N/n2c(C3CCCCC3)n[nH]c2=S)c(OC)c1	-35%	-2%	6%	?	-2%	?
Cc1cc(C(=O)CSc2nnc(-c3ccco3)o2)c(C)n1-c1ccc2c(c1)OCCO2	?	?	?	16%	-5%	21µM*
